The supplement of paper PMC8975748
Structures can show the parent of a compound that is named as a salt. ± gives the standard deviation of the averaged measurements.

How the values were obtained:
[1] = system: Saccharomyces cerevisiae BY4741 SeMeCo community; assay: mean cell size (pixel area) (pixels); higher = larger cells; settings: 10 µM; 24 h; SM minimal medium
Method in brief: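 Yeast cells were fixed with paraformaldehyde, imaged by automated confocal microscopy and analysed in Harmony to obtain mean cell pixel area per well. They came from a four-plasmid fluorescent Saccharomyces cerevisiae BY4741 community, each plasmid complementing one auxotrophy and carrying a fluorescent marker. Before imaging, 70 µl of culture at OD600 = 0.3 was incubated for 24 h in SM medium in 384-well plates predosed acoustically with drug (final 10 µM). Values are means of 3 replicates. Same SeMeCo high-content imaging drug screen: Selleck FDA-approved drugs at 10 µM, 24 h in SM medium, 384-well plates, 3 replicates.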

[2] = system: Saccharomyces cerevisiae BY4741 SeMeCo community; assay: z-score of prototroph abundance vs DMSO median; higher = larger share of this subpopulation than in DMSO controls; settings: 10 µM; 24 h; SM minimal medium; subpopulation (auxotrophy): Prototroph
Method in brief: (§1)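 A Saccharomyces cerevisiae BY4741 community carried four plasmids, each restoring one auxotrophy and encoding a distinct fluorescent protein. It was pre-grown overnight to OD600 1.0, diluted to 0.3, and 70 µl was added to 384-well plates acoustically predosed with library drugs (10 µM final), then grown 24 h in minimal SM medium. Cells were paraformaldehyde-fixed and imaged by automated confocal microscopy, with single-auxotroph fluorescent strains setting thresholds and autofluorescence correction. Each subpopulation's abundance was scored as a z-score against the vehicle-well median.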

[3] = system: Saccharomyces cerevisiae BY4741 SeMeCo community; assay: z-score of subpopulation abundance vs DMSO median, subpopulation auxotrophic for M; higher = larger share of this subpopulation than in DMSO controls; settings: 10 µM; 24 h; SM minimal medium; subpopulation (auxotrophy): M
Method in brief: as §1

[4] = system: Saccharomyces cerevisiae BY4741 SeMeCo community; assay: z-score of subpopulation abundance vs DMSO median, subpopulation auxotrophic for L; higher = larger share of this subpopulation than in DMSO controls; settings: 10 µM; 24 h; SM minimal medium; subpopulation (auxotrophy): L
Method in brief: as §1

[5] = system: Saccharomyces cerevisiae BY4741 SeMeCo community; assay: z-score of subpopulation abundance vs DMSO median, subpopulation auxotrophic for U; higher = larger share of this subpopulation than in DMSO controls; settings: 10 µM; 24 h; SM minimal medium; subpopulation (auxotrophy): U
Method in brief: as §1

[6] = system: Saccharomyces cerevisiae BY4741 SeMeCo community; assay: z-score of subpopulation abundance vs DMSO median, subpopulation auxotrophic for H; higher = larger share of this subpopulation than in DMSO controls; settings: 10 µM; 24 h; SM minimal medium; subpopulation (auxotrophy): H
Method in brief: as §1

[7] = system: Saccharomyces cerevisiae BY4741 SeMeCo community; assay: z-score of subpopulation abundance vs DMSO median, subpopulation auxotrophic for HU; higher = larger share of this subpopulation than in DMSO controls; settings: 10 µM; 24 h; SM minimal medium; subpopulation (auxotrophy): HU
Method in brief: as §1

[8] = system: Saccharomyces cerevisiae BY4741 SeMeCo community; assay: z-score of subpopulation abundance vs DMSO median, subpopulation auxotrophic for UM; higher = larger share of this subpopulation than in DMSO controls; settings: 10 µM; 24 h; SM minimal medium; subpopulation (auxotrophy): UM
Method in brief: as §1

[9] = system: Saccharomyces cerevisiae BY4741 SeMeCo community; assay: z-score of subpopulation abundance vs DMSO median, subpopulation auxotrophic for HL; higher = larger share of this subpopulation than in DMSO controls; settings: 10 µM; 24 h; SM minimal medium; subpopulation (auxotrophy): HL
Method in brief: as §1

[10] = system: Saccharomyces cerevisiae BY4741 SeMeCo community; assay: z-score of subpopulation abundance vs DMSO median, subpopulation auxotrophic for HLU; higher = larger share of this subpopulation than in DMSO controls; settings: 10 µM; 24 h; SM minimal medium; subpopulation (auxotrophy): HLU
Method in brief: as §1

[11] = system: Saccharomyces cerevisiae BY4741 SeMeCo community; assay: z-score of subpopulation abundance vs DMSO median, subpopulation auxotrophic for HLM; higher = larger share of this subpopulation than in DMSO controls; settings: 10 µM; 24 h; SM minimal medium; subpopulation (auxotrophy): HLM
Method in brief: as §1

[12] = system: Saccharomyces cerevisiae BY4741 SeMeCo community; assay: z-score of subpopulation abundance vs DMSO median, subpopulation auxotrophic for HUM; higher = larger share of this subpopulation than in DMSO controls; settings: 10 µM; 24 h; SM minimal medium; subpopulation (auxotrophy): HUM
Method in brief: as §1

[13] = system: Saccharomyces cerevisiae BY4741 SeMeCo community; assay: z-score of subpopulation abundance vs DMSO median, subpopulation auxotrophic for LUM; higher = larger share of this subpopulation than in DMSO controls; settings: 10 µM; 24 h; SM minimal medium; subpopulation (auxotrophy): LUM
Method in brief: as §1

[14] = system: Saccharomyces cerevisiae BY4741 SeMeCo community; assay: z-score of subpopulation abundance vs DMSO median, subpopulation auxotrophic for LM; higher = larger share of this subpopulation than in DMSO controls; settings: 10 µM; 24 h; SM minimal medium; subpopulation (auxotrophy): LM
Method in brief: as §1

[15] = system: Saccharomyces cerevisiae BY4741 SeMeCo community; assay: z-score of subpopulation abundance vs DMSO median, subpopulation auxotrophic for HM; higher = larger share of this subpopulation than in DMSO controls; settings: 10 µM; 24 h; SM minimal medium; subpopulation (auxotrophy): HM
Method in brief: as §1

[16] = system: Saccharomyces cerevisiae BY4741 SeMeCo community; assay: z-score of subpopulation abundance vs DMSO median, subpopulation auxotrophic for HLUM; higher = larger share of this subpopulation than in DMSO controls; settings: 10 µM; 24 h; SM minimal medium; subpopulation (auxotrophy): HLUM
Method in brief: as §1

[17] = system: Saccharomyces cerevisiae BY4741 SeMeCo community; assay: z-score of subpopulation abundance vs DMSO median, subpopulation auxotrophic for LU; higher = larger share of this subpopulation than in DMSO controls; settings: 10 µM; 24 h; SM minimal medium; subpopulation (auxotrophy): LU
Method in brief: as §1

SMILES	mean cell size [1]	z-score of prototroph abundance [2]	z-score of subpopulation abundance [3]	z-score of subpopulation abundance [4]	z-score of subpopulation abundance [5]	z-score of subpopulation abundance [6]	z-score of subpopulation abundance [7]	z-score of subpopulation abundance [8]	z-score of subpopulation abundance [9]	z-score of subpopulation abundance [10]	z-score of subpopulation abundance [11]	z-score of subpopulation abundance [12]	z-score of subpopulation abundance [13]	z-score of subpopulation abundance [14]	z-score of subpopulation abundance [15]	z-score of subpopulation abundance [16]	z-score of subpopulation abundance [17]
Cc1cccc(C)c1NC(=O)C1CCCCN1C (stereo not given) [Mepivacaine HCl]	12.5 ± 0.31	-0.33	-0.34	-0.36	1.52	-0.77	0.57	2.17	-0.96	0.11	0.13	0.36	0.38	–	–	–	–
C=C[C@]1(C)C[C@@H](OC(=O)CS[C@@H]2C[C@H]3CC[C@@H](C2)N3C)[C@]2(C)[C@H](C)CC[C@]3(CCC(=O)[C@H]32)[C@@H](C)[C@@H]1O [Retapamulin]	–	-0.09	-0.9	-0.16	0.79	-0.84	0.72	0.21	–	0.45	-0.52	0.06	0.62	0.32	-0.99	0.65	–
Cc1nc(NC(=O)N2CCC[C@H]2C(N)=O)sc1-c1ccnc(C(C)(C)C(F)(F)F)c1 [Alpelisib (BYL719)]	12.6 ± 0.23	-0.14	-0.14	-1.04	0.93	–	–	0.25	-0.35	-0.75	-0.12	0.48	–	–	0.31	-0.78	–
C#C[C@]1(OC(C)=O)CC[C@H]2[C@@H]3CCC4=C[C@@H](OC(C)=O)CC[C@@H]4[C@H]3CC[C@@]21C [Ethynodiol diacetate]	12.3 ± 0.37	0.6	-0.73	-0.15	-1.03	-0.43	-0.23	-0.32	0.67	0.1	-0.54	-0.26	-0.12	–	-0.18	–	–
CC(=O)[C@H]1CC[C@H]2[C@@H]3CCC4=CC(=O)CC[C@]4(C)[C@H]3CC[C@]12C [Progesterone]	12.5 ± 0.23	0.96	0.64	-1.51	-0.24	-1.35	-0.6	0.01	–	-1.13	-0.24	–	-0.61	-0.71	-0.71	-1	–
CCCCCCCCCC(=O)N[C@@H](Cc1c[nH]c2ccccc12)C(=O)N[C@H](CC(N)=O)C(=O)N[C@@H](CC(=O)O)C(=O)N[C@@H]1C(=O)NCC(=O)N[C@@H](CCCN)C(=O)N[C@@H](CC(=O)O)C(=O)N[C@H](C)C(=O)N[C@@H](CC(=O)O)C(=O)NCC(=O)N[C@H](CO)C(=O)N[C@@H]([C@H](C)CC(=O)O)C(=O)N[C@@H](CC(=O)c2ccccc2N)C(=O)O[C@@H]1C [Daptomycin]	12.2 ± 0.16	-0.94	0.17	0.51	-1.42	1.36	0.29	-0.81	2.68	1.3	0.48	0.77	1.02	–	1.93	-0.99	–
CO[C@H]1C[C@@H]2CC[C@@H](C)[C@@](O)(O2)C(=O)C(=O)N2CCCC[C@H]2C(=O)O[C@H]([C@H](C)C[C@@H]2CC[C@@H](OCCO)[C@H](OC)C2)CC(=O)[C@H](C)/C=C(\C)[C@@H](O)[C@@H](OC)C(=O)[C@H](C)C[C@H](C)/C=C/C=C/C=C/1C [Everolimus (RAD001)]	14.17 ± 0.11	-18.1	-1.38	-0.87	2.5	15.9	27.1	12.8	12.2	22.9	–	32.4	12.4	4.3	22.4	24	–
Oc1c(I)cc(I)c2cccnc12 [Diiodohydroxyquinoline]	12.1 ± 0.48	-3.05	-0.3	–	2.25	–	2.97	0.65	2.9	4.17	–	1.2	2.87	–	2.21	1.67	–
CC(C(O)c1ccc(O)cc1)N1CCC(Cc2ccccc2)CC1 (stereo not given) [Ifenprodil Tartrate]	12.5 ± 0.24	0.98	-0.68	–	0.69	-0.73	-0.43	-0.03	-1.19	-1.12	-0.92	-1.27	-0.99	-0.75	-0.88	-1.11	–
Cc1cc(NS(=O)(=O)c2ccc(N)cc2)nc(C)n1 [sulfaisodimidine]	12.1 ± 0.25	-0.51	–	0.19	0.36	-1.29	0.09	0.16	–	0.38	-0.45	-0.19	0.42	0.12	0.38	0.48	0.99
COc1cc(NC(C)CCCN)c2ncccc2c1 (stereo not given) [Primaquine Diphosphate]	–	0.58	1.17	–	-1.22	0.32	–	-0.88	-0.43	-0.39	0.32	–	-0.75	0.09	0.98	-0.49	–
CCC(=O)O[C@@H]1CC(=O)O[C@H](C)C/C=C/C=C/[C@H](O)[C@H](C)C[C@H](CC=O)[C@H](O[C@@H]2O[C@H](C)[C@@H](O[C@H]3C[C@@](C)(O)[C@@H](OC(=O)CC)[C@H](C)O3)[C@H](N(C)C)[C@H]2O)[C@H]1OC [Midecamycin]	12.33 ± 0.1	-0.41	–	-0.17	-0.73	0.88	0.44	-0.3	–	-0.1	0.18	0.7	-0.4	0.61	1.3	-0.96	-0.66
CCOc1ccc2nc3cc(N)ccc3c(N)c2c1 [Ethacridine lactate monohydrate]	12.86 ± 0.11	3.33	5.99	–	-8.13	4.4	-8.09	-9.56	3.54	-4.38	5.56	-6.59	-5.24	4.18	–	-2.52	–
CC(C)Cc1ccc(C(C)C(=O)O)cc1 (stereo not given) [Ibuprofen]	13.04 ± 0.12	3.17	-0.51	–	-1.82	-0.54	-2.1	-3.84	-0.54	-0.51	0.37	-3.22	-2.23	-0.71	-1.2	-0.59	–
